Test results from the supplement of paper PMC8253809.
Where “and” joins values, the source holds several entries; their conditions need not be identical. Identical values can stand only once.

Columns and labels:
Experiment in all cases: growth inhibition (% activity, log2 RLU normalised to DMSO / staurosporine); higher = more growth inhibition
Details in all cases: 33 µM
[1] = system: DIPGX29 (H3.3 K27M diffuse intrinsic pontine glioma line)
Method in brief: (§1)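 In triplicate, pHGG cell lines and H9-derived neural stem cells were treated for 7 days at 37 °C, 5% CO2 with approved drugs at a single final concentration of about 33 μM, added by pin tool. CellTiter-Glo luminescence, after log2 transformation, was normalised on each plate to % activity between solvent and positive control wells. Growth inhibition is reported as the median across replicates.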

[2] = system: DIPGX37 (H3.3 K27M diffuse intrinsic pontine glioma line)
Method in brief: as §1

[3] = system: DIPGX7 (H3.3 K27M diffuse intrinsic pontine glioma line)
Method in brief: as §1

[4] = system: DIPGX9 (diffuse intrinsic pontine glioma line)
Method in brief: as §1

[5] = system: HGGX39 (paediatric high-grade glioma line)
Method in brief: as §1

[6] = system: HGGX6 (H3.3 G34R paediatric high-grade glioma line)
Method in brief: as §1

[7] = system: HNSC
Method in brief: as §1

[8] = system: SUDIPGIV (diffuse intrinsic pontine glioma line)
Method in brief: as §1

[9] = system: SUDIPGVI (diffuse intrinsic pontine glioma line)
Method in brief: as §1

[10] = system: SUDIPGXIII (diffuse intrinsic pontine glioma line)
Method in brief: as §1

SMILES | growth inhibition [1] | growth inhibition [2] | growth inhibition [3] | growth inhibition [4] | growth inhibition [5] | growth inhibition [6] | growth inhibition [7] | growth inhibition [8] | growth inhibition [9] | growth inhibition [10]
Cc1ccc(NC(=O)c2ccc(CN3CCN(C)CC3)cc2)cc1Nc1nccc(-c2cccnc2)n1 | 4.56% and 0.376% | 3.89% and 0.0929% | 5.28% and 3.03% | 2.43% and -0.42% | 8.41% and 4.83% | 5.52% and -1.5% | 3.25% and -0.323% | 4.42% and 1.82% | 4.93% and -0.526% | -15.8% and 0.752%
NS(=O)(=O)c1cc2c(cc1Cl)N=C(CSCc1ccccc1)NS2(=O)=O | -2.8% | -0.538% | -2.64% | -1.82% | -3.59% | -4.3% | 3.58% | -1.69% | -6.04% | -0.239%
O=c1cc[nH]c(=S)[nH]1 | 1.29% | 1.68% | 2.17% | 2.37% | 0.218% | -1.78% | 36.9% | 1.67% | -6.46% | 0.601%
Clc1ccc(C(Cn2ccnc2)OCc2ccc(Sc3ccccc3)cc2)c(Cl)c1 (stereo not given) | 2.76% | 0.833% | 2.5% | 4.7% | 11.8% | 8.32% | 14% | 11.4% | 2.82% | 5.1%
Cc1cc2nc3c(=O)[nH]c(=O)nc-3n(C[C@H](O)[C@H](O)[C@H](O)CO)c2cc1C | -1.75% | 2.89% | 0.461% | -0.233% | 2.78% | -1.29% | 6.98% | 4.43% | 2.29% | 1.1%
Cc1ccc(C(=O)C(C)CN2CCCCC2)cc1 (stereo not given) | 0.542% | 0.69% | 0.522% | 0.564% | 1.58% | 2.83% | -0.193% | -0.938% | -0.166% | 0.909%
CCc1c(Cl)c(O)c(Cl)c(O)c1C(=O)O[C@H]1[C@H](O)[C@H](OC)[C@H](OC/C2=C\C=C\C[C@H](O)/C(C)=C/[C@H](CC)[C@@H](O[C@@H]3OC(C)(C)[C@@H](OC(=O)C(C)C)[C@H](O)[C@@H]3O)/C(C)=C/C(C)=C/C[C@@H]([C@@H](C)O)OC2=O)O[C@@H]1C | 0.669% | 2.16% | 0.835% | -0.411% | 9.09% | 0.0636% | 11.6% | 3.19% | 2.46% | 0.498%
CCN1CCN(c2cc(-c3ccc(F)cc3)c3c(n2)CCCCCC3)CC1 | 9.89% | 1.2% | 21.9% | 4.47% | 10.1% | 0.894% | 5% | 4.82% | 4.25% | 2.42%
N#Cc1c(N(CC(=O)O)CC(=O)O)sc(C(=O)O)c1CC(=O)O | -0.0468% | -1.11% | -0.504% | 1.29% | 1.34% | -1.45% | 27.7% | 1.52% | 0.043% | -2.77%
O=C(CCCN1CCC(O)(c2ccc(Cl)cc2)CC1)c1ccc(F)cc1 | 0.532% | 0.49% | 2.11% | 2.82% | 5.5% | 1.74% | 2.33% | 2.23% | 0.854% | 1.18%
CCC(C)(C)C(=O)O[C@H]1C[C@@H](C)C=C2C=C[C@H](C)[C@H](CC[C@@H]3C[C@@H](O)CC(=O)O3)[C@H]21 | 6.91% | -7.26% | 9.48% | 1.4% | 15.7% | 11.3% | 60.4% | 19% | -11.4% | 3.91%
CN1C(C(=O)Nc2ccccn2)=C(O)c2sc(Cl)cc2S1(=O)=O | -1.88% | -0.653% | -2.4% | 0.761% | -1.26% | -0.605% | -1.13% | -7.21% | -0.634% | 2.15%
NCC1OC(OC2C(N)CC(N)C(OC3OC(CO)C(O)C(N)C3O)C2O)C(N)C(O)C1O (stereo not given) | -1.38% | 0.63% | 0.452% | -1.1% | 1.6% | -1.9% | 30.8% | -0.143% | -4.48% | -1.57%
O=NO | 0.973% | 1.57% | -0.944% | 0.322% | 0.656% | 1.76% | -0.386% | -0.178% | 1.15% | -0.00307%
CC12CC3CC(C)(C1)CC(N)(C3)C2 | 0.0357% | -0.52% | 0.741% | 1.54% | 1.57% | 1.17% | -0.299% | 0.153% | 0.617% | 1.06%
Nc1nc(Cl)nc2c1ncn2[C@H]1C[C@H](O)[C@@H](CO)O1 | 18.6% | 8.52% | 14.4% | 39.6% | 16.4% | 14.2% | 55.2% | 41.7% | 5.86% | 17%
CCCNC(C)C(=O)Nc1ccccc1C (stereo not given) | -1.66% | 0.68% | -1.19% | -0.603% | 0.299% | -0.0141% | -2.37% | -1.79% | -0.942% | -0.434%
COc1cc(/C=C/C(=O)CC(=O)/C=C/c2ccc(O)c(OC)c2)ccc1O | -0.948% | 1.27% | 1.4% | 0.547% | 0.698% | 1.98% | -1.04% | -2.56% | 0.323% | -11.1%
CN(C/C=C/c1ccccc1)Cc1cccc2ccccc12 | 1.23% | -0.956% | -0.0716% | 1.9% | 1.84% | 2.12% | -1.49% | 0.156% | 1.27% | 0.316%
NS(=O)(=O)c1cc2c(cc1Cl)NCNS2(=O)=O | -1.36% | -0.293% | -0.977% | 0.545% | 0.937% | -0.432% | -1.69% | -0.42% | 0.531% | 1.25%
Clc1ccc(CSC(Cn2ccnc2)c2ccc(Cl)cc2Cl)cc1 (stereo not given) | 3.26% | -0.102% | 3.59% | 1.99% | 11.1% | 8.31% | 9.42% | 16.1% | 3.55% | 10.8%
